The text below walks through data of PubChem BioAssay.

Assay [1] has as its system Plasmodium falciparum Sir2 (PF13_0152, Sir2A). As to the kind of experiment: Plasmodium falciparum Sir2A binding compounds – biochemical, small-molecule microarray, 635 nm fluorescence, primary screen (AID 1098).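 Note: score merges spot fluorescence intensity with its signal-to-noise ratio.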 The conditions noted are these: fluorescence 635 nm, higher = more signal.
The nature of assay [2]: probe aDKK1 binding to arrayed compounds – biochemical, biotinylated probe, 635/667 nm fluorescence, primary screen (AID 1099).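 Note: score merges 667nm spot fluorescence with signal to noise across triplicate slides.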 The following applies: small-molecule microarray, higher = more signal.
Assay [3] in a line: probe aCHRDL2 binding to arrayed compounds – biochemical, biotinylated probe, 635/667 nm fluorescence, primary screen (AID 1100). The following applies: small-molecule microarray, higher = more signal.
Assay [4] in a line: change in splice reporter luminescence, either direction, cell-based, HEK293, spliceosome inhibition project, primary screen (AID 1101).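 Note: HEK293 cells carrying a splicing-competent luciferase reporter gene; test concentration not given here.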 The conditions noted are these: HEK293 splicing luciferase reporter, 24 h, higher = more signal, called active from +8 up or from −8 down. On the technique in general: A reporter such as luciferase makes a cellular process visible.
The target of assay [5] is Fibroblast growth factor 10 (Homo sapiens) (UniProt O15520). As to the kind of experiment: compounds binding fibroblast growth factor 10 – biochemical, small-molecule microarray, 635 nm fluorescence, primary screen (AID 1102). The conditions noted are these: FGF10 binding, fluorescence 635 nm, higher = more signal.
Assay [6] deals with glycogen synthase kinase-3 (GSK3A per assay name; protocol says GSK3B). As to the kind of experiment: compounds binding glycogen synthase kinase-3 – biochemical, small-molecule microarray, 635 nm fluorescence, GSK3A, primary screen (AID 1103). Note: the record names both GSK3A and GSK3B. The following applies: fluorescence 635 nm, higher = more signal.
The target in assay [7] is Epidermal growth factor receptor (Homo sapiens) (UniProt P00533). In words: compounds binding epidermal growth factor receptor – biochemical, small-molecule microarray, 635 nm fluorescence, primary screen (AID 1104).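 Note: score merges 667 nm emission intensity with spot signal to noise over triplicate slides.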 The following applies: EGFR binding, higher = more signal.
Assay [8] concerns the target Follistatin-related protein 3 (Homo sapiens) (UniProt O95633). In words: compounds binding follistatin-related protein 3 – biochemical, small-molecule microarray, 635 nm fluorescence, primary screen (AID 1105).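 Note: score merges emission near 667 nm and signal to noise per printed spot across three slides.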 The following applies: FSTL3 binding, higher = more signal.
The target of assay [9] is Dickkopf-related protein 1 (Homo sapiens) (UniProt O94907). As to the kind of experiment: small molecules binding DKK1 protein – biochemical, small-molecule microarray, 635 nm fluorescence scan, primary screen (AID 1106).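 Note: score merges emission near 667 nm with signal to noise over three replicate slides.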 The conditions noted are these: higher = more signal.
The subject of assay [10] is Inhibin beta A chain (activin A). As to the kind of experiment: small molecules binding activin A – biochemical, small-molecule microarray, 635 nm fluorescence scan, primary screen (AID 1107).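 Note: mouse activin A protein probed at 4.33 µg/mL on printed slides; score merges bound-protein fluorescence near 667 nm with spot signal-to-noise.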 The conditions noted are these: INHBA, higher = more signal.
Assay [11] has as its system Human papillomavirus type 1a protein E7 (residues 44-93). In words: small molecules binding HPV E7 44-93 – biochemical, small-molecule microarray, residues 44-93, 635 nm fluorescence, primary screen (AID 1108).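 Note: E7 fragment applied at 1 µg/mL in TBST for 1 h at 4 C; score combines spot fluorescence with its signal to noise ratio.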 The conditions noted are these: fluorescence 635 nm, higher = more signal.
Assay [12] can be described thus: hepatitis C replication reporter changes, two-sided – Huh7 cells, luciferase reporter, HCV replication inhibitor project, primary screen (AID 1109).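 Note: huh7 hepatoma cells harbouring a luciferase neomycin HCV replicon reporter; luciferase luminescence as measure of HCV replicon replication; test concentration not given here.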 The conditions noted are these: Huh7 HCV replicon luciferase reporter, 48 h; higher = more signal.
In assay [13] the target is Left-right determination factor 2 (Homo sapiens) (UniProt O00292). In words: small molecules binding LEFTY2 protein – biochemical, small-molecule microarray, 635 nm fluorescence scan, primary screen (AID 1110). The following applies: higher = more signal.
In assay [14] the target is Calmodulin-1 (Homo sapiens) (UniProt P0DP23). In words: small molecules binding calmodulin-1 with EGTA – biochemical, small-molecule microarray, Cy5-labelled CALM1, profiling panel (AID 1111).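 Note: labelled calmodulin applied in Tris saline Tween buffer holding calcium plus EGTA and DTT.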 The conditions noted are these: Cy5-CALM1 binding fluorescence, higher = more signal.
Assay [15] shares this target. As to the kind of experiment: small molecules binding Ca-loaded calmodulin-1 – biochemical, small-molecule microarray, Cy5-labelled CALM1, plus calcium, artefact control for SMM control-protein annotation, profiling panel (AID 1112).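 Note: score merges spot fluorescence with signal to noise from triplicate slides.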 The following applies: Cy5-CALM1 binding fluorescence, higher = more signal.
Assay [16] is described as follows: probe aWnt5a binding to arrayed compounds – biochemical, biotinylated probe, 635/667 nm fluorescence, primary screen (AID 1113).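 Note: score merges 667 nm fluorescence intensity with signal-to-noise per printed feature.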 The following applies: small-molecule microarray, higher = more signal.
Assay [17] can be described thus: probe aShh binding to arrayed compounds – biochemical, biotinylated probe, 635/667 nm fluorescence, primary screen (AID 1114).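 Note: probe is biotin-labelled aShh protein from a stem cell growth factor screen; measures binding of labelled protein to compounds printed on the slide; score merges feature fluorescence at 667 nm with signal-to-noise.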 The conditions noted are these: small-molecule microarray, higher = more signal.
Assay [18] is described as follows: probe aNog binding to arrayed compounds – biochemical, biotinylated probe, 635/667 nm fluorescence, primary screen (AID 1115).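 Note: probe is biotinylated aNog protein used at 0.15 µg/mL for 1 h at 4 C; z-score combines 667 nm fluorescence of each spot with its signal to noise.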 The following applies: small-molecule microarray, higher = more signal.
In assay [19] the target is Torsin-1A-interacting protein 1 (Homo sapiens) (UniProt Q5JTV8). As to the kind of experiment: compound microarray binding of lysate hLAP1 – cell lysate, small-molecule microarray, COS7 lysate, 635/667 nm fluorescence, primary screen (AID 1116). The conditions noted are these: 635 nm fluorescence, higher = more signal.
In assay [20] the target is Alpha-bungarotoxin (Bungarus multicinctus) (UniProt P60615). As to the kind of experiment: compounds binding labelled alpha-BTX control protein – biochemical, small-molecule microarray, Alexa647 label, 635/667 nm fluorescence, artefact control for SMM control protein annotation, profiling panel (AID 1117). The conditions noted are these: alpha-BTX-A647 binding fluorescence, higher = more signal.

The source made the active and inactive calls.

Sequence of Follistatin-related protein 3 (Homo sapiens) (O95633 whole entry, looked up): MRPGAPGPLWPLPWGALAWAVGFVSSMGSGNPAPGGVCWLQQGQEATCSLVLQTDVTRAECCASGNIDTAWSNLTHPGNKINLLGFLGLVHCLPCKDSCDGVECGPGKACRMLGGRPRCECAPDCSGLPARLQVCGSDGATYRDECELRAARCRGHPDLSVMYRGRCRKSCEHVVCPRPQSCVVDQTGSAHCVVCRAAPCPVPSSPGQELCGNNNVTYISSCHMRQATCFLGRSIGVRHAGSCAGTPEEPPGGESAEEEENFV
Sequence of Dickkopf-related protein 1 (Homo sapiens) (O94907 whole entry, looked up): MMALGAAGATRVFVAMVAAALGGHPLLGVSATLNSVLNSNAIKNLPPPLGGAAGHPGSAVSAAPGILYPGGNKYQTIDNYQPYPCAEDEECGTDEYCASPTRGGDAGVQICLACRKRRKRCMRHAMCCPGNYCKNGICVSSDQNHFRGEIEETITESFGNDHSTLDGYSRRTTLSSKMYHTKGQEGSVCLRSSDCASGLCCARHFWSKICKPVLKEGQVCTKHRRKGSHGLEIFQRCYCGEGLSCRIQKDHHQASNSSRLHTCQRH
Sequence of Epidermal growth factor receptor (Homo sapiens) (P00533 whole entry, looked up): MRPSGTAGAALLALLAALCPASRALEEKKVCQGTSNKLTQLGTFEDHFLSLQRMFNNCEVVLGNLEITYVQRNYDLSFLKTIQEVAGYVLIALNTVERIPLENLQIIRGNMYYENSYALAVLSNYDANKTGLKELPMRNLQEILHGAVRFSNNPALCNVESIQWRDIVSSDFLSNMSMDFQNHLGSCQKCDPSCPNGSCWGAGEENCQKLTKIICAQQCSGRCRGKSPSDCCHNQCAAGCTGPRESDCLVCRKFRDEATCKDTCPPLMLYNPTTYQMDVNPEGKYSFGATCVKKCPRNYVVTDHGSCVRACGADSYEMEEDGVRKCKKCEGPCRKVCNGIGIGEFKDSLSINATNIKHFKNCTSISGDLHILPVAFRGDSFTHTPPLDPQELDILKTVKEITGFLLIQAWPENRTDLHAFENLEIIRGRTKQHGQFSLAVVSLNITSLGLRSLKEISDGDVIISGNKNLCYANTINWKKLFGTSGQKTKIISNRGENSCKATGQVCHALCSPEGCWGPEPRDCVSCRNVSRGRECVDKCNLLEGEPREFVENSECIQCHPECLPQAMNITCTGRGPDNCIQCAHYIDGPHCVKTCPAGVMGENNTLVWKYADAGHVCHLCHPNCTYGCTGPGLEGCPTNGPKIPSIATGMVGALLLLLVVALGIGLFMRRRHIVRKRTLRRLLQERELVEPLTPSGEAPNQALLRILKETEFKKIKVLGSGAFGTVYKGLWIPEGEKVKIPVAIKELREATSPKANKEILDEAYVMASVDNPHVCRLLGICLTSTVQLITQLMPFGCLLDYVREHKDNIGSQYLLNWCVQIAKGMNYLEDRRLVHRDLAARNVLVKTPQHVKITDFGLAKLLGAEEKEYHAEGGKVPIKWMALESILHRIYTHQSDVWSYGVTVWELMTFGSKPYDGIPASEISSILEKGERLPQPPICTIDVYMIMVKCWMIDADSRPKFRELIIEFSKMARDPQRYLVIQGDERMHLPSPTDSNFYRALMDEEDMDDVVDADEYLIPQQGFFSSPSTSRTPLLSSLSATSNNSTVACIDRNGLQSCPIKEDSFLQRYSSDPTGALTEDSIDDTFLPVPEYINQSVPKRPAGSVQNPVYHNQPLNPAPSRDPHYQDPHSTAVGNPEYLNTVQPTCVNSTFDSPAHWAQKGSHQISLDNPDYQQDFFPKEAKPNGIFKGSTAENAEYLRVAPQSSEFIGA
Sequence of Torsin-1A-interacting protein 1 (Homo sapiens) (Q5JTV8 whole entry, looked up): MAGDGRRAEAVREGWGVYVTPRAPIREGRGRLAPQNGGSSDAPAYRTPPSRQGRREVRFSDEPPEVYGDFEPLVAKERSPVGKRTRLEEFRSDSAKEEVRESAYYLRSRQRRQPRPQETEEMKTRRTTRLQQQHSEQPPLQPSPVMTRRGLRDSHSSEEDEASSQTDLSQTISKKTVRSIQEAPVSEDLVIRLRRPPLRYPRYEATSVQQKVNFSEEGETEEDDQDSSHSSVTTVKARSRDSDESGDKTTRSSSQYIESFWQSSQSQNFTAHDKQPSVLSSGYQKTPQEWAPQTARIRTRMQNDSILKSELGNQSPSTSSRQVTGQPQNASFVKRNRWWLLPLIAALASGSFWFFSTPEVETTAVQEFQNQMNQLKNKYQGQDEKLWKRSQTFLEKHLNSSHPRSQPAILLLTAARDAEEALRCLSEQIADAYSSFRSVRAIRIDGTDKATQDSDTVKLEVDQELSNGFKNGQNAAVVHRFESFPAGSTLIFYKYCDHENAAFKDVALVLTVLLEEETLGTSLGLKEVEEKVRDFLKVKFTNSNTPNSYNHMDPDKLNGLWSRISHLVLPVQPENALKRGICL
Sequence of Alpha-bungarotoxin (Bungarus multicinctus) (P60615 whole entry, looked up): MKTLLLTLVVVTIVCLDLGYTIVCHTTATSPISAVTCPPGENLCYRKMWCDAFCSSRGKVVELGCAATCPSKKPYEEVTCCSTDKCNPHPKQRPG
Sequence of Left-right determination factor 2 (Homo sapiens) (O00292 whole entry, looked up): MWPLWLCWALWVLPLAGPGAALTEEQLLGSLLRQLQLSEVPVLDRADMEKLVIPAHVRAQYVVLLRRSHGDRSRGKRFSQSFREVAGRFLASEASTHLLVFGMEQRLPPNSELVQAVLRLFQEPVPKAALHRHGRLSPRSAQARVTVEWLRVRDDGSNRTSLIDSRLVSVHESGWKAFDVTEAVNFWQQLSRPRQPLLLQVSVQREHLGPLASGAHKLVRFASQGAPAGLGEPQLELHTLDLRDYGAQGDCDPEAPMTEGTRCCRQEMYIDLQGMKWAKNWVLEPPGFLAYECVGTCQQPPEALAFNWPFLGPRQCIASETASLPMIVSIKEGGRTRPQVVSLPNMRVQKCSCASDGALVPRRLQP
Sequence of Fibroblast growth factor 10 (Homo sapiens) (O15520 whole entry, looked up): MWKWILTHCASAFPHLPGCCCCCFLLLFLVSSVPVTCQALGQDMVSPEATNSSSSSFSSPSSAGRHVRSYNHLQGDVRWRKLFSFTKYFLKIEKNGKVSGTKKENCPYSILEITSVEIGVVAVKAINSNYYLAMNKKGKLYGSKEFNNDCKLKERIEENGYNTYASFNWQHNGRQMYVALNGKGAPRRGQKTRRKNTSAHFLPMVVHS

For the compound `C=C(CCCC)/C(=C/C[C@@H](OC(C)=O)c1ccccc1OCCO)c1cnc2ccccc2c1`, the composite z-score in [1] was 0.561; in assay [2] it was 0.149; in assay [3], 0.12; in assay [5], 0.732; in assay [6] it was 0.21; in assay [7], -0.321. The composite z-score in assay [8] was 0.417; in assay [9] it was -0.0491; in assay [10], 1.33; in assay [11], 0.75; in assay [13] it was 0.157; in [14] it was -0.0416. Further, the composite z-score in assay [15] is -0.418; in assay [16], -0.124; in assay [17], -0.0977; in assay [18], 0.369; in [19], 0.44; in [20] it was 0.157. Also, the z-score in [4] is -0.397 (inactive); in assay [12], -2.25.

Turning to `COC(=O)[C@@]1(Cc2ccc(OC)cc2)[C@H]2c3cc(C(=O)N(C)C)n(Cc4cccc5ccccc45)c3C[C@H]2CN1C(=O)c1ccccc1`, the composite z-score in assay [1] was 0.971; in [2] it was 1.8; in assay [3], 0.771; in [5], 1.04; in assay [6] it was 0.329; in assay [7], 0.671. Moreover, the composite z-score turned out to be 0.553 in assay [8]; 0.208 in assay [9]; 0.537 in assay [10]; 1.48 in [11]; 0.243 in assay [13]; 1.48 in [14]. Moreover, the composite z-score in assay [15] was 0.94; in assay [16], 0.346; in assay [17], 1.33; in assay [18], 2.12; in assay [19] it was 1.41; in [20] it was 0.563. Besides, the z-score in assay [4] was -3.61 (inactive); in assay [12] it was -2.35.

In the case of `COc1ccc(C(=O)Nc2cccc(CN3C(=O)[C@]4(O[C@H](CCO)[C@@H]([Si](C)(C)c5ccc(OC)cc5)[C@@H]4C)c4ccccc43)c2)cc1`, the composite z-score in assay [1] came to 1.44; in [2], 0.541; in assay [3] it was 0.223; in assay [5], 0.691; in assay [6] it was 0.901; in assay [7] it was 0.0077. Also, the composite z-score in assay [8] was found to be 0.742; in [9], 0.331; in [10] it was 1.26; in [11], 1.28; in assay [13] it was 0.442; in assay [14], 0.123. Further, the composite z-score in assay [15] was 0.0559; in [16], 0.0194; in assay [17] it was -0.133; in assay [18], 0.6; in assay [19] it was 0.603; in assay [20], 0.805. The z-score in [4] was 1.3 (inactive); in assay [12] it was -5.16.

For the compound `COc1cc2c(cc1OC)CN(C(=O)[C@@H]1[C@H]3C(=O)O[C@H](c4ccccc4)[C@H](c4ccccc4)N3[C@H](c3ccc(O)cc3)[C@@]13C(=O)Nc1ccc(C#CC4(O)CCCCCC4)cc13)CC2`, the composite z-score is 1.41 in [1]; -0.767 in [2]; -0.692 in [3]; 1.28 in assay [5]; 1.29 in assay [6]; 0.458 in assay [7]. Further, the composite z-score was 0.498 in [8]; 0.474 in assay [9]; -0.439 in assay [10]; 1.21 in assay [11]; 1.39 in assay [13]; 0.965 in assay [14]. Further, the composite z-score in assay [15] was -0.0394; in assay [16] it was -0.195; in assay [17], -0.0005; in [18], 2.1; in [19], 0.344; in assay [20] it was 1.66. Besides, the z-score was 0.263 (inactive) in [4] and -1.1 in assay [12].

Consider `COC(=O)[C@@]1(Cc2ccccc2)[C@H]2c3cc(C(=O)N4CCCC4)n(Cc4cccc5ccccc45)c3C[C@H]2CN1C(=O)c1ccccc1`, for which the composite z-score in [1] is 0.473; in [2] it was 2.15; in assay [3], 1.44; in assay [5], 0.664; in [6], -0.348; in [7], 0.0512. The composite z-score in assay [8] was 0.272; in [9] it was -0.922; in assay [10] it was 1.07; in [11], 0.696; in [13] it was -0.188; in assay [14] it was 1.51. Moreover, the composite z-score stood at 1.42 in assay [15]; 0.816 in [16]; 1.96 in [17]; 0.714 in assay [18]; 0.434 in [19]; 0.645 in assay [20]. Moreover, the z-score in assay [4] was -1.33 (inactive); in assay [12], -1.55.

As for `C=C(/C(=C/C[C@@H](OC(C)=O)c1ccc(OCCO)cc1)c1cnc2ccccc2c1)C(C)C`, the composite z-score is 1.2 in assay [1]; -0.229 in assay [2]; 0.0459 in assay [3]; 0.528 in assay [5]; -0.0912 in assay [6]; -0.103 in [7]. In addition, the composite z-score is 0.77 in assay [8]; 0.218 in [9]; 1.5 in assay [10]; 1.32 in assay [11]; 0.49 in [13]; -0.196 in assay [14]. Further, the composite z-score was -0.541 in [15]; -0.091 in assay [16]; 0.111 in assay [17]; 0.0541 in assay [18]; 0.113 in assay [19]; 0.249 in assay [20]. The z-score was -0.837 (inactive) in assay [4] and -1.19 in [12].
